Measurements published in PubChem BioAssay (Tox21).
Inconclusive results are not listed. Unmarked numbers belong to inactive results. Active and inactive are the calls of the source. The call rests on the fitted dose curve.

Test: qHTS assay for small molecule agonists of the p53 signaling pathway (AID 651631); further: nearly all actives have a fitted effect of over 15% in size
Settings: HCT-116 p53RE-bla reporter, beta-lactamase FRET ratio, 16 h; series mostly up to 73.3 µM; activation: at the top concentration
Text: U.S. Tox21 Program National Center for Advancing Translational Sciences [NCATS] NIH Chemical Genomics Center [NCGC] U.S. Environmental Protection Agency [EPA] National Institutes of Environmental Health Sciences [NIEHS] National Toxicology Program [NTP] U.S. Food and Drug Administration [FDA] Tox21 Assay Overview: p53, a tumor suppressor protein, is activated following cellular insult, including DNA damage and other cellular stresses. The activation of p53 regulates cell fate by inducing DNA repair, cell cycle arrest, apoptosis, or cellular senescence. The activation of p53, therefore, is a good indicator of DNA damage and other cellular stresses. The CellSensor p53RE-bla HCT-116 cell line (Invitrogen) contains a stably integrated beta-lactamase reporter gene under control of the p53 response elements. The activation of the reporter gene under culture conditions can be detected by fluorescence intensity. This cell line was used to screen the Tox21 compound library in a 1536-well plate format and to identify agonists that activate the p53 signaling pathway.
Tox21 Assay Protocol Summary: The p53RE-bla cells were dispensed at 4,000 cells/5 ul/well in 1536-well black wall/clear bottom plates using a Multidrop dispenser. After the assay plates were incubated at a 37 C/5% CO2 incubator for 5 hours, 23 nL of compounds dissolved in DMSO, positive controls or DMSO only was transferred to the assay plate by a pin tool. The plates were incubated at 37 C for 16 hours. After 1 uL of LiveBLAzerTM B/G FRET substrate was added using a Flying Reagent Dispenser, the plates were incubated at room temperature for 2 hours, and fluorescence intensity was measured by an Envision plate reader.
On the % scale 0 is the no-effect control and ±100 the full control effect; potency means the concentration at half of the fitted maximal effect.

SMILES | activation | Potency
CCC(CN)CC(C)CCNCC(O)CNCC(C)CC(CC)CN (stereo not given) | -2.71% | –
Cc1cc(Nc2ccccc2C(=O)O)ccc1Cl | – | 15 µM (active)
CCCC(=O)O[C@]1(C(=O)COC(=O)CC)[C@@H](C)C[C@H]2[C@@H]3CCC4=CC(=O)C=C[C@]4(C)[C@@]3(F)[C@@H](O)C[C@@]21C | -5.11% | –
COc1ccc(-c2noc(CC(=O)O)c2-c2ccc(OC)cc2)cc1 | -4.13% | –
O=C(CCCN1CCC(C(=O)c2ccc(F)cc2)CC1)c1ccc(F)cc1 | 4.76% | –
CCCC(=O)O[C@]1(C(=O)COC(C)=O)CC[C@H]2[C@@H]3C[C@H](F)C4=CC(=O)C=C[C@]4(C)[C@@]3(F)[C@@H](O)C[C@@]21C | -5.16% | –
C[C@H]1C[C@H]2[C@@H]3CCC4=CC(=O)C=C[C@]4(C)[C@@]3(F)[C@@H](O)C[C@]2(C)[C@@]1(O)C(=O)CCl | -4.58% | –
CCC(=O)O[C@H]1CC[C@H]2[C@@H]3CCc4cc(O)ccc4[C@H]3CC[C@]12C | – | 33.5 µM (active)
CC1(C)C2CC[C@]3(C)[C@H](C(=O)C=C4[C@@H]5C[C@@](C)(C(=O)O)CC[C@]5(C)CC[C@]43C)[C@@]2(C)CC[C@@H]1O[C@H]1O[C@H](C(=O)O)[C@@H](O)[C@H](O)[C@H]1O[C@@H]1O[C@H](C(=O)O)[C@@H](O)[C@H](O)[C@H]1O (stereo not given in full) | -1.42% | –
C[C@@H]1C[C@H]2[C@@H]3CCC4=CC(=O)C=C[C@]4(C)[C@@]3(F)[C@@H](O)C[C@]2(C)[C@@]1(O)C(=O)COC(=O)c1cccc(S(=O)(=O)O)c1 | -1.28% | –
C[C@@H]1C/C=C/C=C/C=C/C=C/[C@H](O[C@@H]2O[C@H](C)[C@@H](O)[C@H](N)[C@@H]2O)C[C@@H]2O[C@](O)(C[C@@H](O)C[C@H]3O[C@@H]3/C=C/C(=O)O1)C[C@H](O)[C@H]2C(=O)O | -3.86% | –
Cc1cccc(Nc2ncccc2C(=O)O)c1C | -1.37% | –
C/C=C1\NC(=O)[C@H]2CSSCC/C=C/[C@H](CC(=O)N[C@H](C(C)C)C(=O)N2)OC(=O)C(C(C)C)NC1=O (stereo not given in full) | – | 7.5 µM (active)
CO[C@H]1O[C@@H]2O[C@@]3(C)CC[C@H]4[C@H](C)CC[C@@H]([C@H]1C)[C@@]24OO3 | 2.43% | –
Cc1cccc(C)c1NC(=O)NC1=CCCN1C | 2.17% | –
COc1ccc(C(=O)Nc2ccccc2CCC2CCCCN2C)cc1 (stereo not given) | -1.5% | –
O=C1N=C2SCCN2C(=O)C1Cc1ccc(Cl)cc1 (stereo not given) | 2.21% | –
CCCC(CCC)C(N)=O | -2.3% | –
CC1(S(=O)(=O)O)CC(=O)c2ccccc2C1=O (stereo not given) | – | 21.1 µM (active)
Cc1ncc(COP(=O)(O)O)c(CN)c1O | -2.07% | –

SMILES | activation | Potency
CCCCCCCCCCCCCCCCCC(=O)[O][Al] | -1.65% | –
CCN(CC)c1ccc(N=Nc2ccc(S(=O)(=O)N(C)C)cc2)c(S(=O)(=O)NCC[n+]2ccccc2)c1 | -2.67% | –
O=C(O)[C@H](CC(=O)N1C[C@H]2CCCC[C@H]2C1)Cc1ccccc1 | -2.15% | –
CCOC(=O)O[C@]1(C(=O)COC(=O)CC)CC[C@H]2[C@@H]3CCC4=CC(=O)C=C[C@]4(C)[C@H]3[C@@H](O)C[C@@]21C | -3.69% [at 34.7 µM] | –
COc1cc2c(cc1OC)CC(=O)N(CCCN(C)C[C@H]1Cc3cc(OC)c(OC)cc31)CC2 | -3.12% | –
CS(=O)(=O)c1ccc(C2=C(c3ccccc3)C(=O)OC2)cc1 | -4.06% | –
CN1c2c(nc(N)[nH]c2=O)NCC1CNc1ccc(C(=O)NC(CCC(=O)O)C(=O)O)cc1 (stereo not given) | 3.66% | –
O=C1C(=O)c2ncccc2-c2cccnc21 | – | 1.68 µM (active)
Cc1ccccc1CNc1ncnc2c1ncn2[C@@H]1O[C@H](CO)[C@@H](O)[C@H]1O | -5.27% | –
CN1CC(O)c2cc(N=NC(N)=O)c(O)cc21 (stereo not given) | -3.02% | –
NC[C@@H]1O[C@H](O[C@H]2[C@@H](O)[C@H](O[C@@H]3[C@@H](O)[C@H](N)C[C@H](N)[C@H]3O[C@H]3O[C@H](CO)[C@@H](O)[C@H](O)[C@H]3N)O[C@@H]2CO)[C@H](N)[C@@H](O)[C@@H]1O | -2.89% | –
O=c1[nH]cnc2[nH]cc(CN3CCCCC3)c12 | -2.39% | –
CO[C@@H]1[C@@H](O[C@@H]2O[C@H](C)[C@@H](O[C@H]3C[C@@](C)(O)[C@@H](OC(=O)CC(C)C)[C@H](C)O3)[C@H](N(C)C)[C@H]2O)[C@@H](CC=O)C[C@@H](C)[C@@H](O)/C=C/C=C/C[C@@H](C)OC(=O)C[C@H]1O | – | inactive
CC(CN(C)C)CN1c2ccccc2S(=O)(=O)c2ccccc21 (stereo not given) | -3.1% | –
CCCc1ccc(C(=O)O)cc1 | -3.2% | –
CO[C@H]1C=CO[C@@]2(C)Oc3c(C)c(O)c4c(O)c(c5c(nc6cc(C)ccn65)c4c3C2=O)NC(=O)/C(C)=C\C=C[C@H](C)[C@H](O)[C@@H](C)[C@@H](O)[C@@H](C)[C@H](OC(C)=O)[C@@H]1C | 7.97% | –
N#Cc1ccc2c(c1)N(CCCN1CCC(O)CC1)c1ccccc1S2 | – | 26.6 µM (active)
CCN(CC)CCOC(=O)c1ccc(N)cc1Cl | -3.74% | –
CCOC(=O)CN[C@@H](C(=O)N1CC[C@H]1C(=O)NCc1ccc(/C(N)=N/O)cc1)C1CCCCC1 | -2.42% | –
Nc1ncnc2c1ncn2[C@@H]1O[C@H](COP(=O)(O)OP(=O)(O)OP(=O)(O)O)[C@@H](O)[C@H]1O | – | 26.6 µM (active)
